In PubChem BioAssay:
The source made the active and inactive calls.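 How the source made its calls, unless noted: active means fluorescence slope higher than the sample average by over 3 SD (cut at about -0.22 in these data, passing the limit was not always enough); inactive means the rest.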

Legend:
[1] = inhibitors of TNFa-induced NFkB p65 translocation, primary screen, imaging, HUVEC, MLSMR starter and 10KST1 sets (AID 438;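 active means inhibition above 20% together with a positive visual image hit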;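 further: compound added about 3h40 before a 20 min TNFalpha stimulation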;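 on inhibition: signal is the nuclear over cytoplasmic p65 intensity ratio per well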); conditions: HUVEC TNFa-induced p65 nuclear translocation; cell count: measured here: nuclei count (cytotoxicity indicator), at 2.08 µM; inhibition: at 2 µM, stronger effect = higher value, 0% TNFa-plus-vehicle, 100% no-TNFa wells
[2] = reduction of polyQ htt aggregates in cells – imaging, exon1htt(103Q)mCFP cells, high-content imaging, primary screen (AID 483;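 active means visual image review flags a hit and inhibition of aggregation exceeds 20%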;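 further: compound exposure lasted 3 days before fixation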;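 on nuclei count: percent of the per-plate median nuclei count of sample wells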); conditions: exon1htt(103Q)mCFP cell line, aggregate imaging, at 2 µM; inhibition of aggregation: stronger effect = higher value; nuclei count: measured here: cell count, toxicity
[3] = endothelial E-selectin expression blockers – imaging, HUVEC, immunofluorescence, MLSMR starter and 10KST1 sets, primary screen (AID 487;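 active means visually confirmed hit in the image check and inhibition above 20%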;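 on inhibition: signal is fraction of cell area covered by stained E-selectin grains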;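 on nuclei count: 100% = median nuclei count of all wells on the same plate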); conditions: HUVEC TNFalpha-induced E-selectin immunofluorescence imaging, at 2 µM; inhibition: stronger effect = higher value; nuclei count: measured here: cell number, toxicity
[4] = molecular target: Voltage-gated potassium channel subunit beta-2 (Rattus norvegicus) (UniProt P62483); test: inhibitors of rat Kvbeta2 reductase activity – biochemical, NADPH fluorescence, primary screen (AID 622); conditions: recombinant KvBeta, 4-cyanobenzaldehyde reduction, at 10 µM, stronger effect = higher value;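 further: slope of raw intensity against log time taken from 70 to 1610 s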
Chain of Voltage-gated potassium channel subunit beta-2 (Rattus norvegicus) (P62483 whole entry, looked up): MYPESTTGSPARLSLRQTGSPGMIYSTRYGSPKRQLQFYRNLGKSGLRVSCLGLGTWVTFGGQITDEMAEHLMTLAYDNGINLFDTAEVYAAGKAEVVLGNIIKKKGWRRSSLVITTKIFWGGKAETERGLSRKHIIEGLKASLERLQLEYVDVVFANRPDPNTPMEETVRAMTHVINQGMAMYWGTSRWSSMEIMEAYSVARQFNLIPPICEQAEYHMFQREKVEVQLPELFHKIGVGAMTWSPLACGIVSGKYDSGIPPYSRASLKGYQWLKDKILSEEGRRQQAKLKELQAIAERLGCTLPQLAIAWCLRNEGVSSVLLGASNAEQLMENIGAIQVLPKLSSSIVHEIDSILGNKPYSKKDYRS

[5] = molecular target: Voltage-gated potassium channel subunit beta-2 (Rattus norvegicus) (UniProt P62483); test: enhancers of rat Kvbeta2 NADPH turnover – biochemical, NADPH fluorescence, primary screen (AID 623;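 active means NADPH fluorescence slope more negative than the mean of all samples by about 3 SD, 99.7% confidence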;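 further: fluorescence intensity change per second fitted from 20 to 320 s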); conditions: Recombinant KvBeta, NADPH fluorescence decrease slope, 10 min; at 10 µM; stronger effect = lower value
[6] = molecular target: Alpha-2C adrenergic receptor (Homo sapiens) (UniProt P18825); test: compounds altering alpha2C-coupled GIRK flux – cell-based, HEK293 alpha2C/GIRK1/2, thallium flux, primary screen (AID 624;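 active means fluorescence slope after compound addition differing from the mean of all screened samples at 99.7% confidence, in either direction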;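 further: slope of fluorescence ratio to pre-addition baseline per second over 15 to 24 s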); conditions: thallium flux BTC fluorescence, at 10 µM, actives lie on both sides
Chain of Alpha-2C adrenergic receptor (Homo sapiens) (P18825 whole entry, looked up): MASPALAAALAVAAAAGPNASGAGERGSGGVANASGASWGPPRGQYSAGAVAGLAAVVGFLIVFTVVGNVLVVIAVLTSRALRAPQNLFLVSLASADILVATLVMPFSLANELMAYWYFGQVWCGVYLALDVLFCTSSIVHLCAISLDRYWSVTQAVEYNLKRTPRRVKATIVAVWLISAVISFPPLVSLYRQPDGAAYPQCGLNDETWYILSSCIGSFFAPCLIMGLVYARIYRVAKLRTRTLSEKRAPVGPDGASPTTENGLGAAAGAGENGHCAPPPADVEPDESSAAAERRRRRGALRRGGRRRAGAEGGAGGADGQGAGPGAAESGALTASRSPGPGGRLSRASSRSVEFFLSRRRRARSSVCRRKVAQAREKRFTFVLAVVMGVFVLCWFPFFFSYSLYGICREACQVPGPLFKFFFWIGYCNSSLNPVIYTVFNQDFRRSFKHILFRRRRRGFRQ

[7] = blockers of RIG-like receptor reporter activation – cell-based, Sendai virus stimulus, luciferase, 10K MLSCN set, TLR/RLR signaling modifier project, primary screen (AID 602276;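 active means inhibition at or above 50% at 10 µM; inactive means inhibition below 50%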;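 further: firefly luciferase from ISG56 promoter only with Renilla not read in this screen; 0% = Sendai virus plus DMSO and 100% = medium plus DMSO without virus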); conditions: HEK293 RL24 IRF3 luciferase reporter, at 10 µM, stronger effect = higher value
[8] = TLR3 IRF3 reporter activation blockers – cell-based, poly I:C stimulus, luciferase, 10K MLSCN set, primary screen (AID 602277;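 active means inhibition of the reporter signal at or above 50%; inactive means inhibition below 50%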); conditions: HEK293-TLR3 RL24 IRF3 luciferase reporter, at 10 µM, stronger effect = higher value

Structure (SMILES)	cell count [1]	inhibition [1]	inhibition of aggregation [2]	nuclei count [2]	inhibition [3]	nuclei count [3]	fluorescence slope [4]	NADPH fluorescence slope [5]	slope [6]	inhibition [7]	inhibition [8]
Cc1ccc(NC(=O)C2CCCN2S(=O)(=O)c2cccc3cccnc23)cc1F (stereo not drawn)	577	-1.1% (inactive)	3.5% (inactive)	71.6%	-56.2% (inactive)	100%	-0.55 (inactive)	-3.9e-05 (inactive)	0.00633 (inactive)	9.99% (inactive)	33.6% (inactive)
C#CCNc1c(C)c(C)nc2ncnn12	306	-9.4% (inactive)	32.2% (inactive)	86.1%	-44.2% (inactive)	89.3%	-0.592 (inactive)	-3.6e-05 (inactive)	0.00371 (inactive)	14.5% (inactive)	9.86% (inactive)
O=c1c2ccccc2nc(SCc2nnc(-c3ccccc3Br)o2)n1-c1ccccc1	379	2.9% (inactive)	5.3% (inactive)	63.9%	-18.3% (inactive)	104%	-0.573 (inactive)	-4.9e-05 (inactive)	0.00444 (inactive)	0.607% (inactive)	1.7% (inactive)
Cc1cccc(-n2ncc3c(NCCCn4ccnc4)ncnc32)c1	604	1.3% (inactive)	30.9% (inactive)	99.7%	-29.8% (inactive)	119%	-0.45 (inactive)	-4.7e-05 (inactive)	0.00546 (inactive)	-63.1% (inactive)	-121% (inactive)
O=C1c2ccccc2CN1CCNS(=O)(=O)c1ccc(Cl)cc1	414	-1% (inactive)	-2.3% (inactive)	101%	-1.7% (inactive)	97%	-0.389 (inactive)	-7.9e-06 (inactive)	0.00712 (inactive)	14.1% (inactive)	25.9% (inactive)
CSCCC(NS(=O)(=O)c1ccc2c(c1)oc(=O)n2C)C(=O)NC1CCCCC1 (stereo not drawn)	627	-6% (inactive)	7.8% (inactive)	93%	-35.6% (inactive)	106%	-0.584 (inactive)	-3.7e-05 (inactive)	0.00669 (inactive)	11.8% (inactive)	25.6% (inactive)
O=C(NCc1ccc2c(c1)OCO2)C1CCC(CNS(=O)(=O)c2ccccc2)CC1 (stereo not drawn)	316	8.9% (inactive)	-31.1% (inactive)	111%	-4.9% (inactive)	116%	-0.489 (inactive)	1.3e-05 (inactive)	0.00655 (inactive)	11.6% (inactive)	26.6% (inactive)
O=C(O)c1ccc(COc2ccc(Cl)cc2)o1	262	-3.3% (inactive)	10.6% (inactive)	81%	-24% (inactive)	88.3%	-0.49 (inactive)	-3e-05 (inactive)	0.00685 (inactive)	-14.7% (inactive)	-60.9% (inactive)
O=C(Cn1nnc(-c2cc(Cl)ccc2-n2cnnn2)n1)N1CCCc2ccccc21	574	-2.1% (inactive)	-3.1% (inactive)	97.2%	-13.8% (inactive)	105%	-0.425 (inactive)	-0.000127 (inactive)	0.00585 (inactive)	17.3% (inactive)	23.2% (inactive)
CCCCN(C)C(=O)c1cn(C)c2ccc(S(=O)(=O)N(C)C)cc2c1=O	559	-5.1% (inactive)	15.7% (inactive)	76.4%	39.3% (inactive)	105%	-0.6 (inactive)	-3.3e-05 (inactive)	0.00635 (inactive)	6.56% (inactive)	27.1% (inactive)
COc1cc2nc(SCC(=O)NC3CC3)n(CCC3=CCCCC3)c(=O)c2cc1OC	688	-4% (inactive)	0.8% (inactive)	101%	-35.1% (inactive)	108%	-0.427 (inactive)	-4e-06 (inactive)	0.00342 (inactive)	14.1% (inactive)	24.7% (inactive)
Cc1ccc2oc(C(=O)Nc3c(C)n(C)n(-c4ccccc4)c3=O)c(C)c2c1	776	-5% (inactive)	-1.5% (inactive)	109%	-37.6% (inactive)	108%	-0.616 (inactive)	-2.7e-05 (inactive)	0.00692 (inactive)	-5.27% (inactive)	7.35% (inactive)
COc1cc(C(=O)Nc2ccc(-n3cnnn3)c(C)c2)cc(OC)c1OC	302	5.8% (inactive)	11.6% (inactive)	90%	-94.5% (inactive)	149%	-0.617 (inactive)	3e-06 (inactive)	0.00564 (inactive)	-0.467% (inactive)	20.8% (inactive)
